The list is not random: actives were taken first. Their share in the collection is about 5.7%.
NR3A LBD binder: modulates the human NR3A ligand-binding domain. NR3A LBD differential scanning fluorimetry, Tm shift; 0% = protein alone, 100% = glycine-bound protein. Tm shift relative to glycine control, % at 25 µM. actives 2.5% (n = 340,000). AID 1259313;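 active = melting temperature shift of at least 10% of the positive control shift, at one fixed dose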
MPTP inh: permeability transition pore inhibition; isolated mouse mitochondria, Ca2+ swelling absorbance, 30 min; inhibition, % at 10 µM; actives 1.4% (n = 360,000);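 active = inhibition of 50% or more, scaled per plate between neutral and stimulator controls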
rCAG binder-1: binds r(CAG) RNA repeats | r(CAG) RNA repeat, TO-PRO-1 dye displacement fluorescence | inhibition, % at 3 µM | actives 1.3% (n = 370,000) | AID 651821;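 active = inhibition above the plate cutoff, the mean of all test compounds on that plate plus 3 SD, cut at about 35% in these data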;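 note: higher means more dye released from RNA so lower well fluorescence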
FAS-TE inh: blocks the thioesterase domain of human fatty acid synthase; P49327; recombinant FAS-TE, OMFH fluorogenic substrate, fluorescence endpoint; inhibition, % at 15 µM; actives 0.67% (n = 360,000); AID 602261;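 active = compounds whose normalised, plate-corrected inhibition of enzyme fluorescence in the single-dose primary screen is 50% or more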
Myeloid diff MLP: promotes myeloid progenitor differentiation | calls only at 10 µM | actives 1% (n = 360,000) | AID 624256 | ER-HoxA9 myeloid progenitors, lysozyme-GFP differentiation, flow cytometry;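 active = normalized GFP-positive differentiation at or above the plate's own cutoff, the solvent-only control mean plus 3 SD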;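 note: cells exposed to compound for four days before flow analysis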
rCAG bind conf: r(CAG) RNA repeat binding, confirmation. inhibition, % at 3 µM. actives 70% (n = 4,300). TO-PRO-1 dye displacement fluorescence. shares compounds with rCAG binder-1;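 active = inhibition above a per-plate cutoff, the mean inhibition of sample wells plus 3 SD, cut at about 35% in these data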;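 note: loss of TO-PRO-1 fluorescence as compound displaces dye from 1x1 AA loop RNA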
dCAG dye counter: counter-screen for rCAG RNA binders: DNA CAG dye complex inhibitors. shares compounds with rCAG binder-1. d(CAG) DNA oligo TO-PRO-1 dye displacement, fluorescence. inhibition, % at 3 µM. actives 94% (n = 4,300). AID 652068;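 active = inhibition above its plate's cutoff, the mean test-well inhibition plus 3 SD, cut at about 4.8% in these data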;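 note: hits displace the dye from DNA and so lower well fluorescence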
dCAG dye DR: DNA CAG dye complex inhibition, dose response counter-screen; shares compounds with rCAG binder-1; DNA CAG/GTC duplex TO-PRO-1 dye displacement fluorescence; IC50, µM; actives 20% (n = 250); in the data active = IC50 below about 10 µM
dCAG DNA bind: counter-screen for rCAG binders: DNA CAG TO-PRO-1 complex inhibitors, late stage; shares compounds with rCAG binder-1; d(CAG) DNA duplex TO-PRO-1 dye displacement, fluorescence; IC50, µM; actives 80% (n = 30)
rCAG binder-2: molecules binding r(CAG) RNA repeats, late stage dose response | shares compounds with rCAG binder-1 | r(CAG) RNA TO-PRO-1 dye displacement, fluorescence | IC50, µM | actives 100% (n = 30)
Each line names hits and unclear results; the compound was inactive in the other large screens (follow-up assays come after a bar, where shown). Unless noted, the rule behind the calls is not given here.

CCOc1cc(/C=C(/C#N)c2ccc(F)cc2)ccc1OCc1ccc(C(=O)O)o1	rCAG binder-1 69 | rCAG bind conf 68 | dCAG dye counter 29
CCCNC(=O)C[C@H]1CC[C@H]2[C@@H](COc3ccc(NC(=O)Nc4ccccc4)cc3C(=O)N2C)O1	none (no result: NR3A LBD binder, MPTP inh, FAS-TE inh, Myeloid diff MLP)
COc1ccc(CCN2CN(S(=O)(=O)c3ccc(C)cc3)c3nc4ccccc4nc32)cc1OC	none
CCN(Cc1ccccc1)S(=O)(=O)c1ccc(C(=O)N(CCCN(C)C)c2nc3cc4c(cc3s2)OCO4)cc1	none
O=C(O)CCCN1C(=O)/C(=C/C=C/c2ccco2)SC1=S	rCAG binder-1 60 | rCAG bind conf 51 | dCAG dye counter 19
C#CCNC(=O)C[C@H]1C[C@@]2(C(=O)OC)C(=C[C@H](C(C)C)O[C@@H]2C2CC2)N(CCCCCCCC)C1=O	none (no result: NR3A LBD binder, MPTP inh, FAS-TE inh, Myeloid diff MLP)
N#Cc1ccc(C(=O)Nn2cnnc2)cc1	none
CC(C)(C)c1ccc(CC(=O)N2CCC2(C)C(=O)NS(=O)(=O)c2ccccc2Cl)cc1 (configuration not stated)	rCAG binder-1 41 (no result: NR3A LBD binder) | rCAG bind conf inactive | dCAG dye counter 8.3
O=C(Cc1ccc([N+](=O)[O-])cc1)NNC(=O)c1cccs1	rCAG binder-1 54.6 | rCAG bind conf inactive | dCAG dye counter inactive
COc1ccc(Nc2nc(-c3ccccc3O)nc3ccccc23)cc1	NR3A LBD binder 34.2, rCAG binder-1 37.7 | rCAG bind conf inactive | dCAG dye counter 6.9
O=C(O)C/C(=C\c1cccc(NC(=O)c2ccccc2Cl)c1)c1nc2ccccc2s1	rCAG binder-1 53.5 | rCAG bind conf 56.9 | dCAG dye counter 24.1
CC(C)(C)c1ccc(-c2nnc(SCC(=O)Nc3ccc(S(=O)(=O)Nc4nccs4)cc3)n2-c2ccc(Cl)cc2)cc1	rCAG binder-1 61.3 (no result: NR3A LBD binder, MPTP inh, FAS-TE inh, Myeloid diff MLP) | rCAG bind conf 61.7 | dCAG dye counter 26.5
O=C(CNC(=O)/C=C/c1ccco1)N=Nc1c(O)[nH]c2ccccc12	rCAG binder-1 34.8 | rCAG bind conf 40.2 | dCAG dye counter 16.8
O=S(=O)(c1cccc(-c2csc(-c3cccnc3)n2)c1)N1CCCCC1	none
CCOc1ccc(-n2c(SCC(=O)Nc3ccc(S(=O)(=O)Nc4nccs4)cc3)nnc2-c2ccco2)cc1	rCAG binder-1 67.9 (no result: NR3A LBD binder, MPTP inh, FAS-TE inh, Myeloid diff MLP) | rCAG bind conf 68.6 | dCAG dye counter 27.9
CN(c1ccccc1)S(=O)(=O)c1ccc(C(=O)NCc2ccccc2F)cc1	none
O=C(CSc1nc2ccccc2n1CC(=O)N1CCOCC1)N1CCCC1	none
O=C(CN1C(=O)NC2(CCCC2)C1=O)OCc1ccc(F)cc1	none
COc1cccc(/C=C2\SC(=S)N(CCCC(=O)Nc3ccc(C(=O)O)cc3)C2=O)c1	rCAG binder-1 69 | rCAG bind conf 61 | dCAG dye counter 22
N#CCCCc1cn(-c2cccc(-c3noc4c3C(=O)N(CC(=O)N3CCOCC3)CC4)c2)nn1	none (no result: NR3A LBD binder, MPTP inh, FAS-TE inh, Myeloid diff MLP)
O=C(NC(=S)Nc1cccc(S(=O)(=O)NC2=NCCC2)c1)c1cc(-c2ccco2)nc2ccccc12	none
CS(=O)(=O)N1CCN(c2ccc(C(=O)NC34CC5CC(CC(C5)C3)C4)cc2[N+](=O)[O-])CC1	none
COc1ccccc1-n1c(C)c(C(=O)O)c2cc(OC)c3ccccc3c21	rCAG binder-1 41.4 | rCAG bind conf inactive | dCAG dye counter 5.6
CC(C(=O)NCc1ccccc1)N1CCN(c2ccc(F)cc2)CC1 (configuration not stated)	none
Cc1ccc(S(=O)(=O)Oc2ccc(C3C4=C(CCCC4=O)N(CCC(=O)O)C4=C3C(=O)CCC4)cc2Cl)cc1	rCAG binder-1 36 | rCAG bind conf 37 | dCAG dye counter 11
COc1ccc2c(c1)oc(=O)c1ccccc12	none
COc1ccc2nc(N3C(=O)C(O)=C(C(=O)c4ccco4)C3c3ccc(OC)c(OC)c3)sc2c1 (configuration not stated)	rCAG binder-1 56.3 (no result: NR3A LBD binder) | rCAG bind conf 69.4 | dCAG dye counter 25.4 | dCAG dye DR inactive
CC(C)c1[nH]nc2c1C(c1cccc(C(F)(F)F)c1)N(c1ccccc1)C2=O (configuration not stated)	none (no result: NR3A LBD binder, MPTP inh, FAS-TE inh, Myeloid diff MLP)
CCOC1=CC2=C(C(=O)C(Cl)=CC2=O)[C@@H]2CN(S(=O)(=O)c3ccc(C)cc3)[C@@H](c3ccccc3)[C@H]12	rCAG binder-1 73, Myeloid diff MLP inconclusive (no result: NR3A LBD binder) | rCAG bind conf 57 | dCAG dye counter 21
CCN(CC)CCCN1C(=O)C2=C(C1=O)C1N(C)c3ccccc3[C@@]13C[C@@H](CO)N(C(=O)CCC(=O)OC)C3=N2 (some centres not stated)	none (no result: NR3A LBD binder, MPTP inh, FAS-TE inh, Myeloid diff MLP)
Cc1ccc(NC(=S)Nc2ccc(-c3nnc4n3CCCCC4)cc2)cc1C	none (no result: NR3A LBD binder, MPTP inh, FAS-TE inh, Myeloid diff MLP)
O=C(N=Nc1c(O)[nH]c2ccccc12)c1ccccc1NS(=O)(=O)c1cccs1	rCAG binder-1 65 | rCAG bind conf 41 | dCAG dye counter 15
CCN(C[C@H]1N[C@@](CC)(C(=O)OC)[C@H]2C(=O)N(Cc3ccccc3)C(=O)[C@@H]12)C(=O)Nc1ccc(Cl)cc1	none
Cc1c(Cc2ccccc2)c(=O)oc2cc(OCC(=O)NC(Cc3ccc(Cl)cc3)C(=O)O)ccc12 (configuration not stated)	rCAG binder-1 52 | rCAG bind conf 66 | dCAG dye counter 25
COc1cccc(/C=C/C(=O)c2ccc(NS(=O)(=O)c3ccc(C)cc3)cc2)c1	NR3A LBD binder 18, rCAG binder-1 35 | rCAG bind conf 62 | dCAG dye counter 21
CCNC(=O)COC(=O)COc1ccc(Cl)cc1C	none
COc1ccc(NC(=O)CSc2n[nH]c(=O)n2C2CC2)cc1Cl	none
COc1ccc(/C=C2/SC(=S)N(NS(=O)(=O)c3ccccc3)C2=O)cc1	rCAG binder-1 74 | rCAG bind conf 66 | dCAG dye counter 29
COc1ccc(NC(=O)CSc2nc(-c3ccco3)nc3cc(=O)[nH]n23)cc1Cl	rCAG binder-1 54 | rCAG bind conf 36 | dCAG dye counter 14
COC1C(O)CCC2(CO2)C1C1(C)OC1CC=C(C)C (configuration not stated)	none (no result: NR3A LBD binder, MPTP inh, FAS-TE inh, Myeloid diff MLP)
